Test results as given in PubChem BioAssay (NCI).
This is part of a sample that, as a whole, favours compounds with a hit. Of some 83,000 tested, about 20% had one in any assay.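 Treatment: one concentration, 48 hours, 96-well format. Scoring: percent growth, with anything below 10 considered active.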 The source made the active and inactive calls.

These compounds were tested on NCI-H522 lung (assay: NCI-60 one-dose screen, 48 h (100 = growth as untreated, 0 = no growth, -100 = all killed)). Details: 10 µM.

Row | SMILES | growth
1 | O=[N+]([O-])C1CC2C=CC1C2 (centres undefined) | 101% (inactive)
2 | COc1ccc(C2CC(c3ccc(-c4ccccc4)cc3)=NN2c2ccc(S(N)(=O)=O)cc2)cc1 (centres undefined) | 40.3% (inactive)
3 | O=C(Nc1cccc(F)c1)Nc1cccc(Cl)c1 | 90.5% (inactive)
4 | COc1cc(/C=C2\C(=O)Nc3cc(C)c(O)cc32)cc(OC)c1OC | 41.6% (inactive)
5 | COC(=O)c1ccc(Cn2ccc(=O)[nH]c2=O)cc1 | 93.2% (inactive)
6 | Nc1nc2c(ncn2C2OC3COP(=O)(O)OC4C(COP(=O)(O)OC2C3O)OC(n2cnc3c(N)ncnc32)C4O)c(=O)[nH]1 (centres undefined) | 103% (inactive)
7 | COc1cccc(C(=O)NNc2nc(N3CCN(C4CCCCC4)CC3)nc(N3CCN(C(c4ccccc4)c4ccccc4)CC3)n2)c1 | 60.5% (inactive)
8 | O=C(CCCC(=O)N/N=C/c1cc(Cl)ccc1O)N/N=C\c1cc(Cl)ccc1O | 18.3% (inactive)
9 | COc1ccc2nc(/C=C/c3ccc(N(C)C)cc3)sc2c1 | 90.6% (inactive)
10 | O=c1cc(CSc2nnc(-c3ccccc3)n2-c2ccc(F)cc2)c2ccc3ccccc3c2o1 | 74.1% (inactive)
11 | O=C(O)CCCCSCCCCC(=O)O | 83.3% (inactive)
12 | C#C[C@]1(O)CC[C@H]2[C@@H]3CC[C@H]4CC(F)(F)CC[C@]4(C)[C@H]3CC[C@@]21C | 105% (inactive)
13 | O=C(OCC1OC(n2cc(C(F)(F)F)c(=O)[nH]c2=O)CC1OC(=O)c1ccc([N+](=O)[O-])cc1)c1ccc([N+](=O)[O-])cc1 (centres undefined) | 76.6% (inactive)
14 | COC(=O)c1cnc2c(c1)Oc1ccc(Cl)cc1-c1cc(C)nn1-2 | 82.3% (inactive)
